Laboratory results as given in PubChem BioAssay (NCI).
This is part of a sample that, as a whole, favours compounds with a hit. Of some 83,000 tested, about 20% had one in any assay.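 Assay: single dose, 48 h. Readout: percent growth (0 = no net growth; negative = cell death). Active: <10.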 Active and inactive are the calls of the source.

Assays:
Test in all cases: NCI-60 one-dose screen, 48 h (100 = growth as untreated, 0 = no growth, -100 = all killed)
Conditions in all cases: 10 µM unless noted
NCI-H23 lung = system: NCI-H23 lung
NCI-H322M lung = system: NCI-H322M lung
HOP-62 NSCLC = system: HOP-62 NSCLC
NCI-H460 lung = system: NCI-H460 lung
HOP-92 NSCLC = system: HOP-92 NSCLC
NCI-H522 lung = system: NCI-H522 lung
A549/ATCC NSCLC = system: A549/ATCC NSCLC
786-0 renal = system: 786-0 renal
COLO 205 colon = system: COLO 205 colon

| Structure (SMILES) | growth (NCI-H23 lung) | growth (NCI-H322M lung) | growth (HOP-62 NSCLC) | growth (NCI-H460 lung) | growth (HOP-92 NSCLC) | growth (NCI-H522 lung) | growth (A549/ATCC NSCLC) | growth (786-0 renal) | growth (COLO 205 colon) |
| --- | --- | --- | --- | --- | --- | --- | --- | --- | --- |
| COc1ccc(C=C2c3ccccc3-c3ccccc32)cc1 | 67.6% (inactive) | 72.2% (inactive) | 55.2% (inactive) | 30.6% (inactive) | 67.3% (inactive) | 13.7% (inactive) | 52.2% (inactive) | 58.5% (inactive) | 29.6% (inactive) |
| Nc1nnc(CSc2nnc3n(Cc4ccccc4)c(=O)c4c5c(sc4n23)CCCC5)s1 | 88.5% (inactive) | 111% (inactive) | 99.2% (inactive) | 15.4% (inactive) | 70.6% (inactive) | 66.8% (inactive) | 95.1% (inactive) | 93.3% (inactive) | 77.4% (inactive) |
| COc1cc(/C=C/C(=O)/C=C/c2ccc(-n3ccnc3C)cc2)ccc1O | 64% (inactive) | 100% (inactive) | 88.5% (inactive) | 81.2% (inactive) | 95.1% (inactive) | 81.4% (inactive) | 62.1% (inactive) | 97.2% (inactive) | 60.1% (inactive) |
| Oc1ccc(N=Nc2nccs2)c(O)c1 | 81.2% (inactive) | 74.4% (inactive) | 79% (inactive) | 31.2% (inactive) | 61.7% (inactive) | 41.5% (inactive) | 52.2% (inactive) | 36.8% (inactive) | 24.8% (inactive) |
| O=C(Nc1cccnc1)c1ccc2ccc3ccc(C(=O)Nc4cccnc4)nc3c2n1 | 23.1% (inactive) | 10.5% (inactive) | 9.18% (active) | 1.69% (active) | 23.9% (inactive) | 30.7% (inactive) | 22.1% (inactive) | 19.9% (inactive) | 13.2% (inactive) |
| CCCCN(CC)CC(CC)Nc1cc(OC)cc2cccnc12 (stereo unspecified) | 113% (inactive) | 110% (inactive) | 110% (inactive) | 110% (inactive) | 89.4% (inactive) | 118% (inactive) | – | 107% (inactive) | 119% (inactive) |
| C=C(C)[C@@H]1CC[C@]2(C(=O)NCCNCCNC(=O)OC(C)(C)C)CC[C@]3(C)[C@H](CC[C@@H]4[C@@]5(C)CCC(=O)C(C)(C)[C@@H]5CC[C@]43C)[C@@H]12 | 37.1% [100 µM] (inactive) | 73.8% [100 µM] (inactive) | 45.4% [100 µM] (inactive) | 20.6% [100 µM] (inactive) | 8.07% [100 µM] (active) | 39.9% [100 µM] (inactive) | 32.1% [100 µM] (inactive) | 52.6% [100 µM] (inactive) | 57.7% [100 µM] (inactive) |
| N#C/C(C(=O)c1ccccc1)=C1/C(=O)Nc2ccccc21 | 102% (inactive) | 100% (inactive) | 86.3% (inactive) | 106% (inactive) | 105% (inactive) | 97.6% (inactive) | 106% (inactive) | 6.59% (active) | 105% (inactive) |
| NC(=S)Cc1ccccc1 | 102% (inactive) | 98.3% (inactive) | 98.1% (inactive) | 106% (inactive) | 108% (inactive) | 92% (inactive) | 99.7% (inactive) | 99.6% (inactive) | 108% (inactive) |
| O=C1/C(=C/c2cccc(OCc3ccccc3)c2)Oc2cc(OCCN3CCCCC3)ccc21 | 86.4% (inactive) | 75.4% (inactive) | 89.4% (inactive) | 83.3% (inactive) | 46.9% (inactive) | 106% (inactive) | 79.5% (inactive) | 67.7% (inactive) | 93.8% (inactive) |
| Ic1ccc2[nH]cc(SSc3c[nH]c4ccc(I)cc34)c2c1 | 17.9% (inactive) | 57.8% (inactive) | 30.4% (inactive) | -11.5% (active) | -6.72% (active) | -48% (active) | 21.8% (inactive) | 41.6% (inactive) | -37.1% (active) |
| O=C(Nc1ccc(CN2CCOCC2)c(C(F)(F)F)c1)c1nc2ccc3[nH]ncc3c2c2c1CCCC2 | 93.2% (inactive) | 102% (inactive) | 78.8% (inactive) | 90.1% (inactive) | 99.2% (inactive) | 87.3% (inactive) | 63.3% (inactive) | 101% (inactive) | 83.4% (inactive) |
| COc1cc(OC)cc(C(=O)Nc2cc(-c3cccnc3)nc(NCCCN3CCOCC3)n2)c1 | 91.7% (inactive) | 90.9% (inactive) | 87.8% (inactive) | 95.3% (inactive) | 67.7% (inactive) | 92% (inactive) | 92.6% (inactive) | 84% (inactive) | 94.3% (inactive) |
| COc1cc(-c2nc(SCCC(C)C)nc(Nc3ccccc3)c2C#N)cc(OC)c1OC | 97.1% (inactive) | 103% (inactive) | 114% (inactive) | 101% (inactive) | 86.8% (inactive) | 80.6% (inactive) | 91.5% (inactive) | 91.7% (inactive) | 99.1% (inactive) |
| O=C(CCCCCCSc1nc(-c2ccc(Cl)cc2)cc(-c2ccc(Cl)cc2)n1)NO | 24.2% (inactive) | 38.4% (inactive) | 15.9% (inactive) | 14.9% (inactive) | 44.8% (inactive) | 17.1% (inactive) | 7.16% (active) | 30.8% (inactive) | 48.4% (inactive) |
| COc1ccc(/C=C2\N=C(Nc3ccccc3)N(NC(=O)c3ccccn3)C2=O)cc1 | 101% (inactive) | 106% (inactive) | 107% (inactive) | 99.7% (inactive) | 95.8% (inactive) | 90% (inactive) | 99.1% (inactive) | 96.4% (inactive) | 115% (inactive) |
| CSc1nc(N)c(N=Nc2ccc(S(=O)(=O)Nc3nnc(C)s3)cc2)c(=O)[nH]1 | 107% (inactive) | 109% (inactive) | 104% (inactive) | 106% (inactive) | 108% (inactive) | 103% (inactive) | 115% (inactive) | 114% (inactive) | 96.3% (inactive) |
| Nc1nc(Nc2ccccc2)c2ncn(Cc3ccc4c(c3)OCO4)c2n1 | 62.8% (inactive) | 58.1% (inactive) | 40.8% (inactive) | 15.9% (inactive) | 63.9% (inactive) | 43.8% (inactive) | 42% (inactive) | 54.8% (inactive) | 47% (inactive) |
| CCOC(=O)c1c[nH]c2cc(OCC3CC3)c(OCC3CC3)cc2c1=O | 110% (inactive) | 100% (inactive) | 109% (inactive) | 103% (inactive) | 116% (inactive) | 95.5% (inactive) | 109% (inactive) | 120% (inactive) | 113% (inactive) |
| NC(=O)c1c(NC(=O)COC(=O)Cc2ccccc2F)sc2c1CCC2 | 99.2% (inactive) | 126% (inactive) | 115% (inactive) | 100% (inactive) | 89.3% (inactive) | 85.5% (inactive) | 103% (inactive) | 97.6% (inactive) | 101% (inactive) |
| O=C(CCN1CCCCC1)c1ccc2ccccc2c1 | 103% (inactive) | 98.4% (inactive) | 108% (inactive) | 103% (inactive) | 92.8% (inactive) | 93.5% (inactive) | 102% (inactive) | 111% (inactive) | – |
| CC(C)CSc1ncnc2nc[nH]c12 | 94.7% (inactive) | 103% (inactive) | 95.9% (inactive) | 96.9% (inactive) | 68.8% (inactive) | 88% (inactive) | 103% (inactive) | 93.8% (inactive) | 101% (inactive) |
